Data as given in the supplement of paper PMC7411054.

Columns and labels:
Assay in all cases: phenotypically active (imaging signature differs from DMSO and reproducible) at any of 0.3-9 uM (binary (1 = active, 0 = inactive)); higher = active
Conditions in all cases: treatment time: 24 h
[1] = tested on: A549-ACTB-RAB5A
Procedure, shortened: (§1)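 After 24 h at 0.3, 1, 3 or 9 µM, with four wells per treatment, fifteen gene-edited A549, HepG2 and WPMY1 reporter lines carrying BFP, GFP and RFP/FusionRed were imaged live. Each well's live-cell features were expressed relative to solvent control wells. Deviation required ≥3 of 4 wells past the 95th percentile of control Euclidean distances, and reproducibility a median replicate Pearson correlation over the 95th percentile of non-replicates. Phenotypic activity rested on both.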

[2] = tested on: A549-CANX-COX4
Procedure, shortened: as §1

[3] = tested on: A549-GM130-SQSTM1
Procedure, shortened: as §1

[4] = tested on: A549-TP53BP1-CLTA
Procedure, shortened: as §1

[5] = tested on: A549-TUBA1B-RELA
Procedure, shortened: as §1

[6] = tested on: HepG2-ACTB-RAB5A
Procedure, shortened: as §1

[7] = tested on: HepG2-CANX-COX4
Procedure, shortened: as §1

[8] = tested on: HepG2-GM130-SQSTM1
Procedure, shortened: as §1

[9] = tested on: HepG2-TP53BP1-CLTA
Procedure, shortened: as §1

[10] = tested on: HepG2-TUBA1B-RELA
Procedure, shortened: as §1

[11] = tested on: WPMY1-ACTB-RAB5A
Procedure, shortened: as §1

[12] = tested on: WPMY1-CANX-COX4
Procedure, shortened: as §1

[13] = tested on: WPMY1-GM130-SQSTM1
Procedure, shortened: as §1

[14] = tested on: WPMY1-TP53BP1-CLTA
Procedure, shortened: as §1

[15] = tested on: WPMY1-TUBA1B-RELA
Procedure, shortened: as §1

Measured: phenotypically active

Brc1c(Br)c(Br)c2[nH]nnc2c1Br
inactive: [1] 0 | [2] 0 | [3] 0 | [4] 0 | [5] 0 | [6] 0 | [7] 0 | [8] 0 | [9] 0 | [10] 0 | [11] 0 | [12] 0 | [13] 0 | [14] 0 | [15] 0

CC(C)[N@+]1(C)[C@@H]2CC[C@H]1C[C@@H](OC(=O)C(CO)c1ccccc1)C2 (stereo not given in full) [ipratropium]
inactive: [1] 0 | [2] 0 | [3] 0 | [4] 0 | [5] 0 | [6] 0 | [7] 0 | [8] 0 | [9] 0 | [10] 0 | [11] 0 | [12] 0 | [13] 0 | [14] 0 | [15] 0

CN(C)/N=N/c1[nH]cnc1C(N)=O [dacarbazine]
inactive: [1] 0 | [2] 0 | [3] 0 | [4] 0 | [5] 0 | [6] 0 | [7] 0 | [8] 0 | [9] 0 | [10] 0 | [11] 0 | [12] 0 | [13] 0 | [14] 0 | [15] 0

O=C(O)c1ccc(O)c2ncccc12
inactive: [1] 0 | [2] 0 | [3] 0 | [4] 0 | [5] 0 | [6] 0 | [7] 0 | [8] 0 | [9] 0 | [10] 0 | [11] 0 | [12] 0 | [13] 0 | [14] 0 | [15] 0

C#C[C@]1(O)CC[C@H]2[C@@H]3CCc4cc(OC)ccc4[C@H]3CC[C@@]21C [mestranol]
inactive: [1] 0 | [2] 0 | [3] 0 | [4] 0 | [5] 0 | [6] 0 | [7] 0 | [8] 0 | [9] 0 | [10] 0 | [11] 0 | [12] 0 | [13] 0 | [14] 0 | [15] 0

O=C1N(c2ccccc2)c2ccccc2C1(Cc1ccncc1)Cc1ccncc1 [linopirdine]
inactive: [1] 0 | [2] 0 | [3] 0 | [4] 0 | [5] 0 | [6] 0 | [7] 0 | [8] 0 | [9] 0 | [10] 0 | [11] 0 | [12] 0 | [13] 0 | [14] 0 | [15] 0

CCCNC(C)C(=O)Nc1c(C)csc1C(=O)OC (stereo not given) [articaine]
inactive: [1] 0 | [2] 0 | [3] 0 | [4] 0 | [5] 0 | [6] 0 | [7] 0 | [8] 0 | [9] 0 | [10] 0 | [11] 0 | [12] 0 | [13] 0 | [14] 0 | [15] 0

Cc1cccc(Nc2cc(Cl)nc(SCC(=O)O)n2)c1C
inactive: [1] 0 | [2] 0 | [3] 0 | [4] 0 | [5] 0 | [6] 0 | [7] 0 | [8] 0 | [9] 0 | [10] 0 | [11] 0 | [12] 0 | [13] 0 | [14] 0 | [15] 0

Cn1c(=O)c2[nH]cnc2n(C)c1=O [Aminophylline]
inactive: [1] 0 | [2] 0 | [3] 0 | [4] 0 | [5] 0 | [6] 0 | [7] 0 | [8] 0 | [9] 0 | [10] 0 | [11] 0 | [12] 0 | [13] 0 | [14] 0 | [15] 0

CCOC(=O)CCNc1cc(N2CCc3ccccc3CC2)nc(-c2cccnc2)n1
inactive: [1] 0 | [2] 0 | [3] 0 | [4] 0 | [5] 0 | [6] 0 | [7] 0 | [8] 0 | [9] 0 | [10] 0 | [11] 0 | [12] 0 | [13] 0 | [14] 0 | [15] 0

CCCCC(=O)O[C@H]1CC[C@H]2[C@@H]3CCc4cc(O)ccc4[C@H]3CC[C@]12C [estradiol valerate]
inactive: [1] 0 | [2] 0 | [3] 0 | [4] 0 | [5] 0 | [6] 0 | [7] 0 | [8] 0 | [9] 0 | [10] 0 | [11] 0 | [12] 0 | [13] 0 | [14] 0 | [15] 0

C#CCN(C)Cc1ccccc1 [pargyline]
inactive: [1] 0 | [2] 0 | [3] 0 | [4] 0 | [5] 0 | [6] 0 | [7] 0 | [8] 0 | [9] 0 | [10] 0 | [11] 0 | [12] 0 | [13] 0 | [14] 0 | [15] 0
